Potency and cell number change data for 87 molecules are collected here from PubChem BioAssay AID2685 (National Center for Advancing Translational Sciences (NCATS), 2010).

Out of some 320,000 compounds screened, about 2,100 (0.66%) were called active. Another 53% or so got no clear call; they are omitted. Calls come from the whole dose curve; as a rule, active = well fitted inhibition curve with a large enough effect in the signal ratio, with a control signal flat (not every such curve was filed as active); inconclusive = small, poorly fitted or top-dose-only effect, or effect the other way, or a change in a side signal; inactive = flat fitted curve, though single readings scatter; the % refers to the signal ratio. The sample as a whole holds a higher share of actives than the screen did.
Potency is the fitted concentration of half-maximal effect.

This test is described as follows: qHTS Assay for Lipid Storage Modulators in Drosophila S3 Cells.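 For cell number change: cells counted by Cell Tracker Red CMTPX staining in the red channel.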 Particulars: BODIPY lipid droplet fluorescence, 18-24 h, cells fed with added oleic acid; cell number change: measured here: cell count max response; series mostly up to 46.1 µM. In short, it runs like this: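 Laser-scanning cytometry quantifies lipid droplet accumulation (500–530 nm total intensity; droplet/cell object ratio) in oleic acid-fed (400 uM added) Drosophila S3 cells treated with a concentration series. 20 uM Triacsin C defined 100% inhibition.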
Background: In qHTS, concentration-response curves come from the screen itself.
For `Cc1nn(CC(=O)Nc2ccc(N(C)C)cc2)c(C)c1[N+](=O)[O-]`, the Potency entry is “inactive” and the cell number change is -14.5%. In the case of `CCCCCC(=O)Nc1cc(N(C)C)nc2ccccc12`, the Potency result was “inactive” and the cell number change worked out at 6.14%. The like results for `CCc1ccc(OCCCCCn2ccnc2)cc1` were, in that order, 4.61 µM (active) and -11.6%. Consider `CC(C)C(c1nnnn1C1CCCCC1)N1CCc2ccccc21` (stereo not given), for which the Potency result is “inactive” and the cell number change was 19.2%. The corresponding values for `NS(=O)(=O)c1cc2c(cc1Cl)NC(c1ccccc1OCC(=O)O)NS2(=O)=O` (stereo not given) are “inactive” and -10.4%. Take `CC(C)Nc1ccc(C(CC(N)=O)NC(=O)Cc2ccc(Cl)cc2)cc1[N+](=O)[O-]` (stereo not given): the Potency result was “inactive”.

With `Cc1cc(C)n(CC(=O)NC2CCCc3c2cnn3-c2ccccc2F)n1` (stereo not given), the Potency result was “inactive” and the cell number change is -1.7%. The like results for `CC1CC(C)CN(C(=O)COC(=O)c2nn(C)c(=O)c3ccccc23)C1` (stereo not given) were, in that order, “inactive” and 14.1%.

On to `COc1ccc(CCNC(=O)CSc2c[nH]c3ccccc23)cc1OC`, for which the Potency entry is “inactive” and the cell number change is 5.06%.

In the case of `Cc1ccc(-c2cc(C(=O)NCCCN3CCCC3)c3ccccc3n2)cc1C`, the Potency entry was “inactive”. With `Cc1cc(C(F)(F)F)nn1CC(=O)NCc1cccs1`, the Potency entry is “inactive” and the cell number change turned out to be 3.66%.

Regarding `CC(=O)N1CC2(NC(=O)c3ccccc3N2)c2ccccc21` (stereo not given), the Potency entry is “inactive” and the cell number change is 1.06%. Regarding `NC(=O)C1=C[C@@H](c2coc3ccccc3c2=O)C[C@@H](OCc2ccc(CO)cc2)O1`, the Potency result was “inactive” and the cell number change stood at 16%. Turning to `NC(=O)C1=C[C@@H](C2CCCCC2)C[C@@H](OCCCCO)O1`, the Potency result was “inactive” and the cell number change came out at 1.59%. On to `O=c1c(Cl)c2oc3ccccc3nc-2c2ccccc12`, for which the Potency is 11.6 µM (active) and the cell number change was 13.2%.

For the molecule `CCCCCOCC(O)CCC(=O)NN` (stereo not given), the Potency entry was “inactive” and the cell number change was -19%. The like results for `CC(C)C(NC(=O)COc1ccccc1)C(=O)O` (stereo not given) were, in that order, 32.6 µM (active) and -18.5%. On to `COCCn1c(=S)[nH]c2cc(C(=O)NC(C)C)ccc2c1=O`, for which the Potency entry was “inactive”. On to `CCn1cnc2c(Nc3cc(F)cc(F)c3)nc(C#N)nc21`, for which the Potency was 0.651 µM (active) and the cell number change was -24.3%.

As to `Cc1cc(OC(C)C(=O)N2CCN(c3ccccc3)CC2)c2c(C)c(C)c(=O)oc2c1` (stereo not given), the Potency entry is “inactive” and the cell number change was found to be 5.19%. Consider `O=C(NCCN1C(=O)S/C(=C\c2ccc(F)cc2)C1=O)c1cccc(S(=O)(=O)N2CCOCC2)c1`, for which the Potency is 13 µM (active). Turning to `COc1ccccc1-n1cnnc1SCC(=O)N1CCOCC1`, the Potency is 0.0146 µM (active) and the cell number change was -10.4%. Take `C=CCNC(=S)/N=c1/ccccn1C`: the Potency entry is “inactive” and the cell number change was -1.1%.

With `Cn1cc(CN2CCC(N3CCNC(=O)CC3)CC2)c(-c2ccccc2F)n1`, the Potency entry is “inactive” and the cell number change is -9.69%.

Take `CCCCC1=CC2=CC(=O)C(C)(OC(=O)CC)C(=O)C2=CN1CCCCO` (stereo not given): the Potency entry is “inactive” and the cell number change is 9.55%. Regarding `CSCC(=O)N1CCCC(CO)(CCCc2ccccc2)C1` (stereo not given), the Potency result was “inactive” and the cell number change came out at -13.7%. Take `COCCNS(=O)(=O)c1ccc(-c2ccc(Cl)cc2)cc1`: the Potency result is “inactive” and the cell number change amounted to 8.47%. For `O=C(NCCS(=O)(=O)c1ccc(Br)cc1)c1ccccc1`, the Potency entry was “inactive” and the cell number change worked out at 14%. With `COc1ccc(NC(=O)C2CC(c3ccccc3O)=NO2)cc1OC` (stereo not given), the Potency result is “inactive”. On to `Cc1ccc(CN2CCN(C(=O)c3ccco3)CC2)cc1`, for which the Potency entry was “inactive” and the cell number change was 11.8%. Consider `COc1ccc(N=Nc2ccc3ccccc3c2)c(O)c1`, for which the Potency is 4.11 µM (active) and the cell number change was determined as -14.1%. `O=C(COC(=O)c1ccc([N+](=O)[O-])o1)Nc1nc2ccccc2s1`: the Potency entry was “inactive” and the cell number change was -3.3%.

Consider `COCCCNC(=O)CCC(=O)NNc1nc2ccccc2c2nc(-c3ccccc3)nn12`, for which the Potency entry was “inactive” and the cell number change amounted to 5.05%. `CN(C)C(=O)c1c2c(nc3ccccc13)CCCC2`: the Potency entry is “inactive” and the cell number change was 1.75%. `COc1ccc(OCCn2ccnc2)cc1`: the Potency entry was “inactive” and the cell number change was -2.55%. For the molecule `COc1ccc(NS(=O)(=O)c2ccc(N3CCN(CCO)CC3)c([N+](=O)[O-])c2)cc1`, the Potency was 10.3 µM (active) and the cell number change is -29.2%. As to `COc1ccc(OCc2nc3ccc(S(=O)(=O)Nc4ccccc4Cl)cc3[nH]2)cc1`, the Potency entry was “inactive” and the cell number change was found to be 18.1%. Consider `O=C(CS(=O)(=O)c1c[nH]c2ccccc12)Nc1ccc(F)cc1`, for which the Potency entry is “inactive” and the cell number change was 1.05%. For the molecule `CCOC(=O)c1c(NC(=O)C2CC=CCC2C(=O)O)sc(C)c1CC` (stereo not given), the Potency entry is “inactive” and the cell number change amounted to 12.8%. The corresponding values for `O=C(Nc1nc(-c2cccs2)cs1)C1=COCCO1` are “inactive” and -0.427%. For the molecule `CCOC(=O)c1[nH]c2ccccc2c1NC(=O)c1nonc1C`, the Potency is 2.06 µM (active) and the cell number change was 103%.

As for `COc1cccc(C(=O)COc2cccc(NC(=O)c3cccc([N+](=O)[O-])c3)c2)c1`, the Potency was 18.4 µM (active) and the cell number change turned out to be 20%. For `CC(C)N(C)Cc1nnnn1CC(=O)NCc1cc(F)cc(C(F)(F)F)c1`, the Potency entry was “inactive” and the cell number change was -9.03%. As to `COc1ccc2c(COC(=O)CNS(=O)(=O)c3ccc(C)c(C)c3)cc(=O)oc2c1`, the Potency entry is “inactive”. As to `COc1cc(/C=N/NC(=O)c2ccc(CN3C(=O)c4cccc5cccc3c45)cc2)cc(OC)c1O`, the Potency is 3.26 µM (active) and the cell number change was -19.2%. As to `COc1cccc(CN2CC(C(=O)NCCCn3cccn3)CCC2=O)c1` (stereo not given), the Potency result is “inactive” and the cell number change is 0.348%. In the case of `Cc1ccc(C)c(OCc2nnc(SCC(=O)NCc3ccc4c(c3)OCO4)o2)c1`, the Potency entry is “inactive” and the cell number change is 17.4%. With `Cc1nnc(NC(=O)c2ccccc2C(=O)O)s1`, the Potency entry was “inactive” and the cell number change is 10.9%.

Turning to `CNC(=O)c1ncoc1-c1ccc(Cl)cc1`, the Potency result was “inactive” and the cell number change was 12.8%. The corresponding values for `CCN(CC)CCN(Cc1cc2cc3c(cc2[nH]c1=O)OCCO3)C(=O)NC1CCCCC1` are 16.4 µM (active) and 4.42%.

With `O=C(CCNS(=O)(=O)c1ccccc1C(F)(F)F)N1CCN(C(c2ccccc2)c2ccccc2)CC1`, the Potency entry is “inactive” and the cell number change was 9.11%. With `COc1ccc(CN2CCCCC2C)cc1C` (stereo not given), the Potency entry is “inactive” and the cell number change was 16%. The corresponding values for `COc1cc(/C=C2\SC(=S)N(CCCCC(=O)O)C2=O)ccc1OS(=O)(=O)c1ccc(C)cc1` are 20.6 µM (active) and -25.4%. Take `COC(=O)c1ccccc1NC(=O)COC(=O)CO/N=C(\C)c1ccc2c(c1)OCO2`: the Potency result was “inactive” and the cell number change is -2.37%. Regarding `CCOc1ccccc1N(CC(=O)NCc1ccco1)C(=O)CCC(=O)Nc1nccs1`, the Potency is 2.59 µM (active) and the cell number change was -1.71%. `O=C(CN1C(=O)/C(=C2\SC(=S)N(C3CCS(=O)(=O)C3)C2=O)c2ccccc21)Nc1ccccc1` (stereo not given): the Potency entry is “inactive” and the cell number change is -3.03%.

For the molecule `Cc1ccc(NC(=O)Cn2c(=O)n(CCC(=O)NC3CCN(Cc4ccccc4)CC3)c(=O)c3ccccc32)cc1`, the Potency entry was “inactive” and the cell number change amounted to 3.62%. Take `Cc1ccc2c(c1)N(C(=O)CSc1nncn1C)C(C)(C)c1ssc(=S)c1-2`: the Potency entry was “inactive” and the cell number change was -13.4%. Turning to `CCc1ccc(NC(=O)CCC(=O)Nc2nnc(C(F)(F)F)s2)cc1`, the Potency entry is “inactive” and the cell number change is 24.4%. On to `CCCOc1ccc(C(=O)O/N=C(\CC)c2ccc(C)cc2)cc1`, for which the Potency entry was “inactive” and the cell number change was 8.23%. With `COc1ccc(CN2C(=O)c3cccnc3C2=O)cc1S(=O)(=O)NC(C)C`, the Potency result was “inactive”. With `O=C(CNc1cccc(S(=O)(=O)N2CCCC2)c1)Nc1ccc(F)c(F)c1`, the Potency entry is “inactive” and the cell number change was 2.77%.

As for `Cc1ccc(C)c(NS(=O)(=O)c2ccc(-c3ccc(=O)[nH]n3)o2)c1`, the Potency result is “inactive” and the cell number change is -3.63%. In the case of `COc1ccc(CN2CC(C(=O)NCCc3ccc(C)cc3)CC2=O)cc1` (stereo not given), the Potency result is “inactive” and the cell number change is 1.29%.

Turning to `CCN(CC)CCCNC(=S)N(Cc1cccnc1)Cc1cc2cc(C)ccc2[nH]c1=O`, the Potency result was “inactive” and the cell number change came to 5.5%. Regarding `CC(=O)Nc1ccc(S(=O)(=O)N2CCN=C2SCc2cccnc2)cc1`, the Potency result was “inactive” and the cell number change turned out to be -0.745%. As to `O=C(NCN1CCc2ccccc2C1)c1ccccc1`, the Potency result was “inactive” and the cell number change worked out at 0.788%.

On to `O=C1CCCN1CCCNC(=S)Nc1ccccc1`, for which the Potency entry is “inactive” and the cell number change was found to be -7.97%. The like results for `C/C(=N/Nc1ccccc1[N+](=O)[O-])c1ccc([N+](=O)[O-])cc1` were, in that order, “inactive” and 22.2%.

In the case of `COc1ccc(C(=O)N(Cc2ccco2)Cc2cccs2)c(O)c1`, the Potency result was “inactive” and the cell number change turned out to be 11%. The corresponding values for `Cn1c(=O)oc2cc(S(=O)(=O)N3CCCCC3)ccc21` are “inactive” and 4.27%. For the molecule `COc1ccccc1OCC(=O)Nc1cc(NC(=O)COc2ccccc2OC)cc(C(=O)O)c1`, the Potency entry is “inactive” and the cell number change is -10.7%. Take `CCOC(=O)C1CCN(C(=O)c2ccc(Oc3cc(Cl)cc(Cl)c3)o2)CC1`: the Potency result is “inactive” and the cell number change is 4.65%.

For the molecule `CC1(OC(=O)CCc2ccccc2)C(=O)C=C2C=C(c3ccc(C#N)cc3)N(C3CCCCC3)C=C2C1=O` (stereo not given), the Potency entry was “inactive” and the cell number change was 20.5%. On to `COc1ccc(C(=O)N/C(=C\c2cn(C)c3ccccc23)C(=O)N2CCOCC2)cc1OC`, for which the Potency was 23.1 µM (active) and the cell number change is 9.92%. For `COc1ccc(CNC(=O)C(c2ccccc2F)N(C(=O)c2csnn2)C2CC2)cc1` (stereo not given), the Potency result was “inactive” and the cell number change stood at 9.27%. Consider `Cc1cc(/C=C2/C(=O)N(C)C(=S)N2C)ccc1N1CCCC1`, for which the Potency was 4.47 µM (active) and the cell number change came to -25.4%. With `COc1ccc(C=O)cc1Oc1nc(Cl)ncc1F`, the Potency result was “inactive” and the cell number change is 5.61%. As to `COc1ccc(N2CCN(C(=O)C3CCN(S(=O)(=O)c4ccc5c(c4)oc(=O)n5C)CC3)CC2)cc1`, the Potency result is “inactive”. As for `COc1cc2c(cc1OC)C(c1ccc(C)cc1)NC(=O)C2` (stereo not given), the Potency entry is “inactive”.

As for `O=C(Nc1ccc(COc2ccccc2)cc1)c1cccc([N+](=O)[O-])c1`, the Potency entry was “inactive” and the cell number change was -16.9%. For the molecule `CC12CN3CCN(CC(C3)C1(O)CN1CCOCC1)C2` (stereo not given), the Potency is 4.61 µM (active) and the cell number change was 0.875%. In the case of `CCC(C)[C@@H](C(=O)N1CCNCC1)n1cc(CCCN=C(N)N)nn1` (stereo not given in full), the Potency result was “inactive” and the cell number change was found to be -4.28%.

In the case of `COc1ccc(CNC(=O)CSc2n[nH]c(N)n2)cc1`, the Potency result was “inactive” and the cell number change was 2.63%.

In the case of `Cc1cc[n+]2c3c(cccc13)CCC2`, the Potency entry is “inactive” and the cell number change was 21.6%. The like results for `CCOC(=O)N1CCN(C(=O)c2ccc3c(=O)n(CCc4ccc(OC)c(OC)c4)c(=O)[nH]c3c2)CC1` were, in that order, 1.3 µM (active) and 12.7%. For the molecule `Cc1ccccc1NC(=O)CN1C(=O)N/C(=C\c2ccc(N3CCOCC3)c(F)c2)C1=O`, the Potency entry was “inactive” and the cell number change is -7.47%.
